# Measurements published in the supplement of paper PMC3334620.
# The full ranking holds about 33,000 sequences; the median of “E-score (-0.5 to 0.5)” is about -0.053, and the highest 2% start at about 0.37. The sample as a whole holds a higher share of the highest values than the screen did.
# Biological target: Hap1 (UniProt P0CE41)
# Test: PBM E-score (8-mer binding enrichment) (E-score (-0.5 to 0.5)); higher = stronger / more preferred TF binding
# Settings: protein concentration: 200 nM; construct: GST-DNA-binding domain
# Summary of the method: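 Each ungapped eight-base word and its reverse complement, pooled, received an E-score from the Universal PBM Analysis Suite. Underlying scans, normalised with masliner, recorded fluorescent anti-GST bound to GST-tagged yeast transcription factors. These were applied at about 100-200 nM to universal all-10-mer Agilent arrays double-stranded by primer extension.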
# Sequence of UniProt P0CE41 (P0CE41 whole entry): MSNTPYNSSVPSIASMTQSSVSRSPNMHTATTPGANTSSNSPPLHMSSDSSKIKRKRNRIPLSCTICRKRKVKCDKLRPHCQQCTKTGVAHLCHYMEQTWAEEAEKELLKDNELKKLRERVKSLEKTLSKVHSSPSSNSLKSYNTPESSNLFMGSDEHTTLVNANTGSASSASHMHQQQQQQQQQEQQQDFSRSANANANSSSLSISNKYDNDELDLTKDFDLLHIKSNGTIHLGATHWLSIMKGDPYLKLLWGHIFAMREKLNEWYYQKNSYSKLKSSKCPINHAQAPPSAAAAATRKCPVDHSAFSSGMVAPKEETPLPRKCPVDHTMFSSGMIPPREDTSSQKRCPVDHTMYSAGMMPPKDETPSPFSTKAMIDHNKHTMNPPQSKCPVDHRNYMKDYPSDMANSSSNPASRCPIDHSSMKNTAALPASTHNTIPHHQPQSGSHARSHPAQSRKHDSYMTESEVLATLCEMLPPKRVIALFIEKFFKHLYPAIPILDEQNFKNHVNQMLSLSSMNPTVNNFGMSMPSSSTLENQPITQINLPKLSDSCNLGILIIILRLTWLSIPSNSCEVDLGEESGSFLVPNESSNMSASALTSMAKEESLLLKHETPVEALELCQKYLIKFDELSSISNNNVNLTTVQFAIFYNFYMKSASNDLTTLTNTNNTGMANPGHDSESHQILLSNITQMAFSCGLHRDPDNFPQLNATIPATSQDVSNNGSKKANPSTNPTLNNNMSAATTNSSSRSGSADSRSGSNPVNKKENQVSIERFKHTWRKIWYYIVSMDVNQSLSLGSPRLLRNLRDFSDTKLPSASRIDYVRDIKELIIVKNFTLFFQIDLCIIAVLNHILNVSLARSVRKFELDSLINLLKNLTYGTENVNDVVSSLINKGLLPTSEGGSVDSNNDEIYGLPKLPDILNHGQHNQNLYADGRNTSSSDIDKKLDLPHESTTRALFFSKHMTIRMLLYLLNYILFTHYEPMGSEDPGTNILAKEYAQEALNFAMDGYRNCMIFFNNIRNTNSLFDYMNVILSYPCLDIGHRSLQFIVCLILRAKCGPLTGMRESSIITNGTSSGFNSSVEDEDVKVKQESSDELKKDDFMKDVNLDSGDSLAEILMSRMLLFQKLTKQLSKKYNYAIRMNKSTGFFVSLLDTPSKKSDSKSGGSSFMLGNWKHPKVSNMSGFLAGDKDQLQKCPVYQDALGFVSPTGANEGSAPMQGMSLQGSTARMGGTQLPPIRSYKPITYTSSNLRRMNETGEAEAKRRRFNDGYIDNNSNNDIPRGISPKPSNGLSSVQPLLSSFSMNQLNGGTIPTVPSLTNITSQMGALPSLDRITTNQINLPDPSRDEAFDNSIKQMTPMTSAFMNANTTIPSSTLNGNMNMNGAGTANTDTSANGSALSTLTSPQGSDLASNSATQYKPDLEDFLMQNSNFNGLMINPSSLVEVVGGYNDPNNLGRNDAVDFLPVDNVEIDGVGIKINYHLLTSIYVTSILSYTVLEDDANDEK
row,Sequence,PBM E-score
1,CGACCAGA,0.0439
2,CCCGGACA,0.39
3,ATCGGAAG,0.236
4,AATTGGAC,0.0155
5,CATCCTCA,-0.154
6,CCGATTCC,0.405
7,CAACAGAA,-0.227
8,GTGCGAGA,-0.179
9,CCAGCACG,-0.13
10,AAACGCCC,0.263
11,GCGGTGTA,-0.063
12,CCAAATGA,0.00146
13,GCGCAAAA,-0.00131
14,GAGTCCGC,0.249
15,AATCGGAC,0.345
16,ACATTCGC,0.0143
17,CATGTCCG,0.372
18,GTCCGGAC,0.454
19,CTTCCCGA,0.143
20,GCTTCACC,-0.12
21,GAAACGTC,-0.0511
22,TGGATAAA,-0.0137
23,AGTTTCTA,-0.167
24,GCAGCGGC,-0.00312
25,TTCCGAAA,0.363

row,Sequence,PBM E-score
1,AGTCCGAT,0.432
2,ATCCGTAC,0.147
3,AAGCTCCT,-0.0999
4,ATACTGAG,-0.143
5,AAACCCCG,0.438
6,AAGAAGGA,-0.21
7,CATCTCCC,0.104
8,CGCATGGC,0.184
9,CCCGATGA,0.285
10,CAGTGCCC,0.00772
11,CGAATTAA,0.0158
12,ACGTCCGA,0.386
13,AATCCCGA,0.409
14,AATCGCCT,0.0771
15,AAATAACC,0.0225
16,AAAGCCGC,0.305
17,AGGTTGGC,0.00268
18,ACTGCTAG,-0.267
19,GAGCGCGA,0.0945
20,GACGCACC,-0.118
21,AGGGTTAA,-0.259
22,ATCGGTCA,0.318
23,AGGAGGAA,-0.218
24,GCGGTATA,0.0943
25,CGGGCAAA,0.249

row,Sequence,PBM E-score
1,CCGAAAAG,0.311
2,ATTCGTAC,0.00708
3,GCCTTAAC,-0.0709
4,CATCCGTA,0.2
5,ACGGACAA,0.335
6,AGATCCGA,0.359
7,CATGGACA,-0.324
8,GGCAGGAC,0.0548
9,ATTGTCCG,0.396
10,ACGGGAAA,0.174
11,GCCGGTAC,0.293
12,CCCGATAC,0.432
13,GATCAGCC,-0.11
14,AAAAGCCC,0.138
15,GCGAGCAC,-0.187
16,CAGTGTTC,-0.0181
17,ATTCCCGA,0.395
18,CCCCGGAA,0.272
19,ACTCCGCT,0.21
20,CGCTTTGA,0.0268
21,ACTTCCGA,0.31
22,ACAGACGC,-0.0711
23,AGAGATGG,-0.0221
24,AGAGCGGA,0.13
25,ATGAAGAA,-0.136

row,Sequence,PBM E-score
1,ACCGGGTC,0.194
2,AGATCACG,-0.113
3,ATCGGAAT,0.363
4,AGGCGGAA,0.0183
5,AGAGGGGA,-0.0354
6,ATCTATCG,0.268
7,CATGGGTC,-0.168
8,TCCGGAGA,0.442
9,GACCACTC,0.0772
10,CCCAATTC,-0.135
11,ACAATAGG,-0.0571
12,CCGGGAGA,0.29
13,ATGTAGCG,-0.0634
14,CTCCGGAC,0.454
15,CGGAACTC,0.309
16,CGGGTTTC,0.331
17,CTCACGGA,0.221
18,AGCCGGAG,0.404
19,CTATCGTC,-0.0802
20,AGACACTC,-0.185
21,AACGGTCG,0.23
22,ATGTCCGA,0.463
23,GGTTCGGA,0.373
24,TGTCCGAA,0.412
25,ACATCCTG,-0.0661

row,Sequence,PBM E-score
1,CCCCTCCC,-0.00587
2,GCGGACCC,0.266
3,AGTCCATC,-0.027
4,AAATTCCA,0.0643
5,CACGTCAC,-0.125
6,ACCGACGT,0.185
7,GAGTCCGA,0.35
8,ACGATTGG,-0.123
9,TCCGGAAA,0.445
10,CGAGCAAG,-0.182
11,ACGGCAAC,-0.0151
12,CTCCGCAC,0.0685
13,CGGGCTTA,0.437
14,GAACTGCC,-0.0156
15,TGGCTTAA,-0.0483
16,TTACGGAA,0.317
17,CGGCCTTA,0.439
18,CGGAGTAC,0.254
19,GTAGCCAC,-0.194
20,AATCTCCT,0.0543
21,AAACCCCC,0.0478
22,ACAGGAGA,-0.131
23,CCTCTTCC,-0.0207
24,AGACCTTA,-0.154
25,ACTCGCAA,-0.231

row,Sequence,PBM E-score
1,AGCTCGGC,0.354
2,AGTAGCCC,0.0495
3,TCCGGCAA,0.326
4,ATCCGATG,0.277
5,AACACAGA,-0.116
6,CGCGAGGA,0.0251
7,AGTTATCC,0.106
8,ATTCCGGC,0.37
9,AGGATATA,0.0407
10,GAACCGGA,0.382
11,CTTCGGCC,0.309
12,AGCCGATG,0.233
13,GACACAAA,0.132
14,AGGCGTAT,-0.311
15,CCGGGACA,0.299
16,GTCGACAC,-0.156
17,ACTGAAGG,-0.129
18,CCGAGCGC,0.384
19,ACGAACCA,-0.038
20,CCCGGGGC,0.33
21,AAGAAAGC,-0.113
22,ACAGGGCC,0.115
23,ACTTGAGA,-0.185
24,TGGCCGAA,0.261
25,GGTTAGCA,-0.0201

row,Sequence,PBM E-score
1,CCTGCCGA,0.156
2,ATTTCCGG,0.459
3,CAGGACCG,-0.00407
4,AAGCAATA,-0.0998
5,AGGAGTAG,-0.195
6,ACGATAAG,0.245
7,CACCGGCA,0.201
8,GCTCGATA,0.0192
9,CGGCAGGA,0.175
10,TTCCGGAA,0.466
11,CCCGATTA,0.197
12,ATGTCCTG,0.00518
13,CCTGAGTC,-0.0525
14,AGCACGAC,-0.133
15,GTATCCGA,0.304
16,CGATATCG,0.388
17,CACGGAAA,0.295
18,CCCGGTAC,0.296
19,CCAGCGAA,-0.0597
20,CGCTAGCG,0.0545
21,ACCCGAAT,0.314
22,CACCGGAA,0.398
23,CGCCGAGC,0.364
24,ACGACCGG,0.292
25,CCGAGAGC,0.396

row,Sequence,PBM E-score
1,CGGAAGCC,0.199
2,AGATATCC,0.192
3,AAGTGGCG,-0.0765
4,CCCCGGTA,0.334
5,CGCGAATA,0.182
6,CAATTTGC,-0.103
7,AGACACGC,-0.0363
8,AGCCGGAC,0.409
9,GGATTTAA,0.444
10,ACGGAGAT,0.445
11,GATTTTGC,-0.0335
12,CCGGGTTC,0.296
13,ACGGGCGA,0.333
14,AACGGTCA,0.246
15,CCACATCA,-0.064
16,ACCCGGTA,0.376
17,ACGGAAAA,0.317
18,CGGATCCG,0.401
19,CCGGGGGA,0.343
20,CCTGAGCA,-0.151
21,GCCGGTCA,0.177
22,CAACCCAC,-0.131
23,AGCCCCCG,0.185
24,TACCGAGA,0.209
25,AGCGAACT,-0.137

row,Sequence,PBM E-score
1,ATACCCTG,-0.0146
2,CACGGACA,0.312
3,GACACAGA,0.0169
4,ACGCCTCC,0.00213
5,AGGACACA,-0.0409
6,ACCGTGAA,0.126
7,CTATTTCA,-0.0144
8,AGCCGATC,0.245
9,GCCGCACA,-0.0419
10,GCTGATTA,-0.00254
11,ACCGCACG,-0.0174
12,CGGTAATC,0.327
13,CTGGTAGA,-0.2
14,AATACGCG,0.0739
15,AGGCAATG,-0.17
16,GCCGATCC,0.258
17,TGCGGAAA,0.213
18,GCCGGGCA,0.301
19,CACCGGTA,0.376
20,AGTCGGTA,0.0714
21,GGGTTTAA,0.387
22,CCCCGGCC,0.348
23,GAGCGCAA,-0.175
24,GCCGGCAA,0.373
25,ACGCCCGT,0.251

row,Sequence,PBM E-score
1,GGGAGCAA,0.0117
2,ACAGTGCT,-0.138
3,CAAGTCCA,-0.222
4,GGCCAGCA,-0.0771
5,AGAATTAC,0.0991
6,CCGGAGCG,0.359
7,GGCTCGGA,0.344
8,TGTCCTAA,-0.338
9,CTACCGGA,0.412
10,CCTTGGAG,-0.109
11,CTCTACAA,-0.178
12,ATTTTGGA,0.147
13,CCGGACAG,0.382
14,ATACTCCA,-0.15
15,CCCGGAAA,0.411
16,CCGGAGCA,0.418
17,ACCAGTTA,-0.225
18,ATCGCCCG,0.372
19,CAAGTCCC,-0.181
20,CATAGCCA,-0.139
21,CGGCCGGA,0.436
22,GGGGAGGA,0.093
23,CGCCGCCG,0.276
24,ACCGTCCG,0.381
25,ACCGATCT,0.274

row,Sequence,PBM E-score
1,ATCGGATA,0.404
2,CCCCGTGC,0.269
3,CGAGATAA,0.164
4,CGGGGACG,0.163
5,CAGAAACC,-0.0171
6,AAGGGGGA,-0.179
7,AGGCCACC,-0.0824
8,CGGAATTA,0.481
9,GGCTAAAA,0.0064
10,AGCGATAC,0.065
11,CTTGCTCA,-0.129
12,AGATGAAC,-0.115
13,ATTCCGCG,0.285
14,CGGTTGAG,0.18
15,AACTCTGG,-0.202
16,CGTTCCGA,0.123
17,GGACCTAA,0.371
18,GGGGGTAC,0.215
19,CTGGTTAC,-0.205
20,CTTCGGAA,0.403
21,ATTTTCCC,0.123
22,CAGCAGTA,-0.352
23,TCACGGGA,0.0121
24,AAGCTCCG,0.411
25,GGGTGGAC,0.132

row,Sequence,PBM E-score
1,CCCTCGTA,-0.0221
2,CGGAAAAA,0.4
3,CGACCAAC,-0.0313
4,ACTTCTGG,-0.297
5,GCAAGAGC,-0.151
6,AGGCCCGA,0.279
7,AGTTCGGA,0.366
8,GCTATAGC,0.0502
9,AAAGGTGG,-0.156
10,AATTCGGC,0.131
11,ACTGTACG,-0.167
12,GTCGAATA,-0.0336
13,AGATCGGA,0.376
14,GGGCGATA,0.179
15,AAAGGAGC,-0.141
16,AAACCACG,-0.0117
17,CCCGATAA,0.417
18,GCGACAGC,0.0479
19,CGGTTTCA,0.263
20,GAAACCTC,-0.00121
21,ATCTAAAA,-0.105
22,CGAGGAGC,0.0181
23,CTATCCGC,0.257
24,ATCCGTTA,0.409
25,AGCGGACT,0.287

row,Sequence,PBM E-score
1,GCCGGACA,0.423
2,AAGGCCGA,0.435
3,ACGCAACT,0.064
4,GGTCCGGA,0.44
5,CCGGATAC,0.323
6,TGATAAAA,-0.0276
7,GCGATTCC,0.211
8,GCCGGTGA,0.274
9,ACGAGAGC,-0.0925
10,AGGACTTC,-0.152
11,CCGACCGG,0.428
12,ATTTACCC,0.0884
13,TACTCGGA,0.312
14,CCGGGGTA,0.301
15,CAGTCCGG,0.364
16,GCCGGGCC,0.221
17,CAGTAGGC,-0.174
18,CGGACCCG,0.387
19,GGAAACCA,-0.0131
20,TATCGGAA,0.409
21,ATTATCCC,0.0666
22,GACCCAAA,-0.00261
23,CCACTGAG,-0.235
24,TCCGAAGA,0.419
25,GGCCCGGA,0.409

row,Sequence,PBM E-score
1,CAGTAGAA,-0.229
2,CGGGGTTA,0.485
3,AAAAGCCG,0.414
4,GCTCGGCC,0.375
5,TATTCCGA,0.357
6,AACCAGCG,0.0362
7,GGGTATGA,0.0413
8,CATGTCCA,-0.0578
9,GCGATAGA,0.223
10,AGAGTAAT,0.076
11,CATATCGG,0.404
12,ATCCGGAC,0.439
13,AACCCCGT,0.329
14,AATGGTCA,-0.179
15,TACCGAAA,0.188
16,ATCGCCGG,0.445
17,GAACCGGC,0.239
18,AAGTCCTA,0.0348
19,AACCGATA,0.421
